sdo1 growth = growth rescue of sdo1-depleted yeast, primary screen, S. cerevisiae, bone marrow failure model | S. cerevisiae sdo1-depleted JHY4D growth rescue, OD600 30 h; stronger effect = higher value; pdr5 snq2 efflux-pump mutant strain | z-score at 10 µM | hit rate 0.21% among 140,000;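 active means z-score above 3 at both the 24 hr and the 30 hr optical density reads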;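 further: z-score against mean and SD of all compound wells on the same plate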
Measles CPE = compounds protecting cells from measles virus cytopathic effect, primary screen, measles RdRp inhibitor project, single point, MLSMR library, absorbance; Measles virus-infected cells, CPE protection; protection (pct of control), % at 4 µM; hit rate 1.5% among 140,000; in the data active means protection mostly above about 24%, no sharp cut-off; inactive means mostly below about 26%
sEH inhibitor = soluble epoxide hydrolase inhibitors, primary screen, biochemical, human sEH. recombinant human sEH enzymatic activity assay. hit rate 0.34% among 91,000. inhibition, % at 2 µM. AID 707, 2007; in the data active means inhibition above about 80%
Target sequence (P34913 whole entry, looked up): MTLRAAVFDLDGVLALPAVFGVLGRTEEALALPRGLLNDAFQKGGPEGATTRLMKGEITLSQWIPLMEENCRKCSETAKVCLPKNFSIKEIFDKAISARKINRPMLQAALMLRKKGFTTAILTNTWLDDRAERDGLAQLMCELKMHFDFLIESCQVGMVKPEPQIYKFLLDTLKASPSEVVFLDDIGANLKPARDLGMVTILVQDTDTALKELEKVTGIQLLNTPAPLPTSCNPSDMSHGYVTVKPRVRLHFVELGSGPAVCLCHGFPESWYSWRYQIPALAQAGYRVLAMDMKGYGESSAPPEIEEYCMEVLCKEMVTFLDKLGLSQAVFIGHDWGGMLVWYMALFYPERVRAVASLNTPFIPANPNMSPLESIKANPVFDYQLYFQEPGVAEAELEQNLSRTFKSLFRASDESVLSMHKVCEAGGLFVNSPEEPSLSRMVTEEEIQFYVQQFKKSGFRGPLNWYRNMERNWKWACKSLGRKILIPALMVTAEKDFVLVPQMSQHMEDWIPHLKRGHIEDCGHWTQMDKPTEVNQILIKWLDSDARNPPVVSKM
sEH activator = soluble epoxide hydrolase activators, primary screen, biochemical, human sEH; AID 717, 2007; hit rate 0.04% among 91,000; activation, % at 2 µM; purified human sEH enzymatic activity, activator screen; in the data active means activation above about 37%
SDO1 rescue DR = SDO1-depleted yeast growth rescue, concentration-response, diseases of bone marrow failure, JHY4D, OD600. shares compounds with sdo1 growth. S. cerevisiae JHY4D (SDO1-depleted) growth rescue, 30 h; stronger effect = higher value; efflux-deficient strain, SNQ2 and PDR5 mutated. OD recovery (concentration not given with the values). hit rate 44% among 440;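 active means yeast growth recovered at 30 hours, either rising with dose fitted slope above 0.001 or with average optical density gain above 0.07, some results past the limit were not filed as active; inactive means growth falling with dose or no effect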;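 further: gain in OD600 from 0 h to 30 h averaged across all seven doses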
An asterisk follows results filed as active. Compounds with a hit are over-represented: about 1.9% of the library has one in this group of screens.

`O=C(O)CCN1C(=O)c2ccc(NC(=O)CSc3ccccc3)cc2C1=O` gave sdo1 growth 1.25 and Measles CPE 9.3.
Screening CC(=O)N1CCc2cc(C(=O)CN3CCN(c4cccc(Cl)c4)CC3)ccc21 returned sdo1 growth 0.85 and Measles CPE 9.5.
Cc1nc2ccccc2c(=O)n1/N=C/c1cccnc1 was read as sdo1 growth 3.06*, Measles CPE 7.7, sEH inhibitor 5.3, sEH activator -2.7 and SDO1 rescue DR 0.053.
CCOC(=O)N1CCC(N2C(=O)c3cc(C(=O)NC4CCCCC4)ccc3C2O)CC1 (configuration not stated) was read as sdo1 growth 0.57 and Measles CPE 0.6.
`CCC(OC(=O)c1cc2sccc2n1C)C(=O)NCC1CCCO1` (configuration not stated) gave sdo1 growth 0.29, Measles CPE 10.4, sEH inhibitor 3.7 and sEH activator -1.6.
Screening CC(C)COC(=O)c1cc(-c2ccc(/C=N/n3cnnc3)o2)ccc1Cl returned sdo1 growth 4.03*, Measles CPE 4.2, sEH inhibitor 5.7, sEH activator -2.8 and SDO1 rescue DR 0.124*.
COc1cc(/C=C/C(=O)c2ccc(NS(=O)(=O)c3ccc(C)cc3)cc2)cc(OC)c1O was read as sdo1 growth 11.4*, Measles CPE 3.6 and SDO1 rescue DR 0.0551.
C/C(=N/NC(=O)c1ccc(C)s1)c1cccc(NC(=O)COc2ccc(Cl)cc2Cl)c1 was read as sdo1 growth 1.65, Measles CPE 18.0, sEH inhibitor -7.0, sEH activator 6.7 and SDO1 rescue DR 0.0625.
Screening Cc1ccc(NC(=O)N2CCCC2C(=O)Nc2ccc(-n3cnnn3)c(C)c2)cc1 (configuration not stated) returned sdo1 growth 0.49, Measles CPE 24.4, sEH inhibitor 8.5 and sEH activator -5.2.
Screening COc1cccc(C(=O)Nc2cccc(-c3nnc(-c4ccco4)o3)c2)c1 returned sdo1 growth 4.68*, Measles CPE 13.7, sEH inhibitor 6.9, sEH activator -6.2 and SDO1 rescue DR 0.0462.
For Cc1ccc2nc(C(F)OC(F)(F)F)[nH]c2c1 (configuration not stated) the results were sdo1 growth 12*, Measles CPE 2.5, sEH inhibitor -6.5, sEH activator 8.0 and SDO1 rescue DR 0.0413.
`Cc1c2cc(O)c(=O)cc-2oc2cc(O)c(O)cc12` gave sdo1 growth 0.57, Measles CPE 10.6, sEH inhibitor -11.0 and sEH activator 12.7.
Screening Cc1noc(C)c1COC(=O)CN(C)S(=O)(=O)c1ccc(Cl)cc1 returned sdo1 growth 0.97 and Measles CPE 4.0.
For Cc1ccc(S(=O)(=O)N2CC=C(c3ccc(F)cc3)CC2)cc1 the results were sdo1 growth 7.12*, Measles CPE 5.9 and SDO1 rescue DR 0.0304.
CCC(=O)Nn1cnc2c(c1=O)C1(CCCCC1)Cc1ccccc1-2 was read as sdo1 growth 0.75, Measles CPE 14.1, sEH inhibitor 67.0 and sEH activator -66.3.
`CCSc1nnc(Cn2c(=O)sc3ccccc32)n1C` gave sdo1 growth -0.28 and Measles CPE 5.8.
For Cc1cccn2c(=O)c(C=Nc3ccccc3)c(NCCO)nc12 the results were sdo1 growth 1.44, Measles CPE 5.0, sEH inhibitor -2.1 and sEH activator 2.4.
Cc1cccc(NC(=S)NC(NC(=O)c2ccco2)C(Cl)(Cl)Cl)c1 (configuration not stated) was read as sdo1 growth -0.37, Measles CPE 7.8, sEH inhibitor 0.9 and sEH activator 1.4.
CCOC(=O)c1cnc2c(-c3ccccc3)cnn2c1N was read as sdo1 growth -0.22, Measles CPE 4.6, sEH inhibitor -6.1 and sEH activator 7.7.
Cc1ccc(C)c(OCCCC(=O)Nc2nccs2)c1 was read as sdo1 growth 9.99*, Measles CPE 4.6, sEH inhibitor -3.2, sEH activator 4.2 and SDO1 rescue DR 0.087*.
`O=C(O)CCCn1nc(C(F)(F)F)c2c1CCCCC2` gave sdo1 growth 3.39*, Measles CPE 3.6, sEH inhibitor 3.5, sEH activator -3.3 and SDO1 rescue DR 0.0614*.
Screening O=C(COC(=O)Cc1cccs1)Nc1ccccc1 returned sdo1 growth 1.3, Measles CPE 24.4, sEH inhibitor -2.0, sEH activator 0.1 and SDO1 rescue DR 0.0344*.
`Cc1cc(NC(=O)CSc2ccc(-c3nc4cc(C)c(C)cc4[nH]3)cn2)no1` gave sdo1 growth 0.11, Measles CPE 6.1, sEH inhibitor 77.2 and sEH activator -76.3.

Screening results (PubChem)
